This note sets out measurements from PubChem BioAssay (NCATS).

Molecules are shown by their SMILES. Values joined by “and” are separate entries in the source; they are usually repeats but may differ in a detail not shown here. Identical values can stand only once. Records with an inconclusive call do not appear. Active and inactive are the calls of the source. Unless noted, calls come from the whole dose curve; as a rule, active = well fitted curve in the direction sought with a large enough effect; inconclusive = small, poorly fitted or top-dose-only effect, or another doubt; inactive = no such curve, though single readings can be large; an effect the other way counts as inactive or inconclusive.

Experiment [1] can be described thus: qHTS Assay for Lipid Storage Modulators (AID 1519; calls by dose curve). Particulars: Drosophila S3 cells, BODIPY lipid droplet/cell ratio, laser cytometry, cells loaded with oleic acid. The method in brief:
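Cells seeded at 5,000 per well were treated with compounds over a concentration series and loaded with oleic acid (400 uM, as added). Lipid droplet fluorescence (488 nm excitation, 500-530 nm channel) was read by laser-scanning cytometry and normalized to 20 uM Triacsin C.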
A general note: In qHTS, concentration-response curves come from the screen itself.

Experiment [2] has as its target Alpha-galactosidase A (Homo sapiens) (UniProt P06280). The experiment in a line: Counterscreen for Glucocerebrosidase Inhibitors: qHTS Assay for Human alpha-Galactosidase at pH 4.5 (AID 992). Note: 0% is about no effect. The method in brief: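 Enzyme at 2 nM final was combined with compound (0.7 nM to 77 uM) and 80 uM 4-methylumbelliferyl alpha-D-galactopyranoside in 50 mM citric acid, 0.005% Tween-20, pH 4.5. After 20 min at room temperature, fluorescence was read (Ex 365/Em 440 nm); AC50 came from Hill fits.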
A general note: The purpose of a counterscreen is to sort out artefacts and off-target activity.

Experiment [3] in a line: Cell Viability - LYMP1-002 - Assay at 24 hr (AID 993). Note: % is set by controls: 0 for no effect and ±100 for the full control effect. The method in brief: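 Human lymphoblastoid LYMP1-002 cells (2500/well) treated 24 h at 37 °C; viability as intracellular ATP by CellTiter-Glo luminescence. Tetraoctylammonium bromide as positive control; AC50 from Hill-equation fits of qHTS concentration-response.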
The nature of experiment [4]: Cell Viability - LYMP1-002 - Assay at 40 hr (AID 994).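 Note: 0% = DMSO only and full inhibition = 92 µM tetraoctylammonium bromide; nearly all actives have a fitted effect of over 60% in size.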 The method in brief: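 LYMP1-002 human lymphoblastoid cells (2500/well, complete medium) were treated with compounds for 40 hr at 37 C. Intracellular ATP was measured by CellTiter-Glo luminescence, and AC50 values came from Hill-equation fits of concentration-response data; tetraoctylammonium bromide was the positive control.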

In experiment [5] the target is alpha-glucosidase (Oryza sativa, rice) (UniProt Q653V4). The experiment in a line: Counterscreen for Glucocerebrosidase Inhibitors: qHTS Assay for Rice alpha-Glucosidase at pH 5.0 (AID 997).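 Note: 0% = full activity with enzyme and -100% = basal without enzyme.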 The method in brief:
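Rice alpha-glucosidase (4 nM final) with 400 uM 4-methylumbelliferyl-alpha-D-glucopyranoside in citrate buffer pH 5.0, 20 min at room temperature, stopped at pH 10; fluorescence 365/440 nm, compounds 0.7 nM–77 uM, AC50 from Hill fits.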

Experiment [6] has as its target DNA repair nuclease/redox regulator APEX1 (Homo sapiens) (UniProt P27695). The experiment in a line: qHTS Validation Assay for Inhibitors of the Human Apurinic/apyrimidinic Endonuclease 1 (APE1) (AID 1705;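 note: TAMRA fluorescence gain over two minutes as APE1 cuts a quenched THF abasic duplex; % is set by controls: 0 for no effect and ±100 for the full control effect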). The method, boiled down: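 Substrate: 50 nM final fluorophore/quencher THF-abasic duplex. Enzyme preincubated with compounds 15 min, RT. Progress derived from fluorescence difference, third minus first kinetic read.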

The target in experiment [7] is Endonuclease 4 (Escherichia coli (strain K12)) (UniProt P0A6C1). The experiment in a line: Counterscreen for APE1 Inhibitors: qHTS Validation Assay for Inhibitors of Endonuclease IV (AID 1708). Note: % is set by controls: 0 for no effect and ±100 for the full control effect. The method, boiled down: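 qHTS concentration-response format; LOPAC1280 tested under APE1-screen conditions. 2 nM enzyme, 15 min compound preincubation at RT, then 50 nM TAMRA/BHQ-2 abasic substrate; kinetic fluorescence read, three reads at 60 s intervals.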

Experiment [8] in a line: qHTS for differential inhibitors of proliferation of Plasmodium falciparum line 7G8 (AID 1815).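 Note: parasite growth measured after three days of incubation; plate controls were vehicle wells for no effect and reference inhibitor wells for full effect.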
A short description of experiment [9]: qHTS for differential inhibitors of proliferation of Plasmodium falciparum line GB4 (AID 1816).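 Note: parasite growth measured after 72 h incubation; 0% = vehicle DMSO and -100% = reference inhibitor.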 The following applies: Potency: Plasmodium falciparum GB4 proliferation inhibition.
Experiment [10] is described as follows: qHTS for differential inhibitors of proliferation of Plasmodium falciparum line 3D7 (AID 1876).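 Note: parasite growth measured after three days of culture; 0% = vehicle wells and -100% = reference inhibitor wells.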
A short description of experiment [11]: qHTS for differential inhibitors of proliferation of Plasmodium falciparum line D10 (AID 1877).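 Note: parasites grown with compound for 72 h before DNA staining; plate controls were vehicle wells for no effect and reference inhibitor wells for full effect.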
Experiment [12] can be described thus: qHTS for differential inhibitors of proliferation of Plasmodium falciparum line Dd2 (AID 1882).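 Note: plate controls were DMSO vehicle for no effect and 0.29 µM artemisinin for full effect; nearly all actives have a fitted effect of over 65% in size.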 Particulars: Potency: Plasmodium falciparum Dd2 proliferation inhibition. The method in brief: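 Dd2-infected erythrocytes (0.3% parasitemia, 2.5% hematocrit final) incubated with compound 72 h at 37 C, 5% CO2; lysed with saponin/Triton buffer containing SYBR Green I, incubated overnight in the dark, then read by fluorescence (485/535 nm). Normalized to 0.29 uM artemisinin and DMSO.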

Experiment [13] in a line: qHTS for differential inhibitors of proliferation of Plasmodium falciparum line W2 (AID 1883).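 Note: parasites grown with compound for 72 h before lysis and staining; 0% = vehicle wells and -100% = control inhibitor wells.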 The following applies: Potency: Plasmodium falciparum W2 proliferation inhibition.
A short description of experiment [14]: qHTS for differential inhibitors of proliferation of Plasmodium falciparum line HB3 (AID 1886).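 Note: parasites grown with compound for 72 h before SYBR Green readout; plate controls were vehicle for no effect and reference inhibitor for full effect.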 Particulars: Potency: Plasmodium falciparum HB3 proliferation inhibition.
Experiment [15] is described as follows: qHTS Assay for Identification of Small Molecule Inducers of Hypoxia Response (AID 2120; active = well fitted curve in the direction sought with a large enough effect in the signal ratio, with a control signal flat, not every such curve was filed as active; the % refers to the signal ratio; note: 0% is about no effect). The method in brief:
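HRE-bla ME-180 cells in Opti-MEM with 0.5% dialyzed FBS, pre-plated 4-5 h, then compound titration for 17 h at 37 degrees Celsius. CCF4 loaded 2.5 h at room temperature; 460/530 nm ratio gave %Activity and AC50 for induction.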

Experiment [16] has as its target Ferritin light chain (Equus caballus) (UniProt P02791). The experiment in a line: qHTS Validation Assay for Identification of Novel General Anesthetics (AID 2323). Note: % is set by controls: 0 for no effect and ±100 for the full control effect. The method in brief: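 Normalized fluorescence response, scaled between free 1-AMA and 1-AMA/apoferritin complex, fitted to a four-parameter Hill equation for concentration-effect values. Binding mix: 10 uM horse-spleen apoferritin, 50% saturated 1-AMA in PBS; read 380/535 nm after 10 min.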

The target of experiment [17] is ATP-dependent DNA helicase Q1 (Homo sapiens) (UniProt P46063). Briefly: qHTS Validation Assay for Inhibitors of RecQ-Like Dna Helicase 1 (RECQ1) (AID 2353).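 Note: plate controls were DMSO vehicle for no effect and enzyme-free control for full effect.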 The method, boiled down: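 50 nM RECQ1T1 preincubated 15 min with compound in Tris pH 8.0 buffer with MgCl2, DTT, Tween-20 and 2.5 ug/ml poly(dI-dC); started with 200 nM TAMRA/BHQ-2 forked duplex and 2 mM ATP. Unwinding read as fluorescence (525/598 nm), two reads 2 h apart.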

The target of experiment [18] is RecQ-like DNA helicase BLM (Homo sapiens) (UniProt P54132). The experiment in a line: qHTS Validation Assay for Inhibitors of Bloom's syndrome helicase (BLM) (AID 2364).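 Note: plate controls were DMSO vehicle for no effect and enzyme-free control for full effect.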 The method in brief: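 Forked 20-bp duplex substrate (200 nM, TAMRA/BHQ-2) plus 2 mM ATP added after 15 min compound preincubation with 50 nM enzyme, pH 8.0, poly(dI-dC) 2.5 ug/ml. Strand separation followed by fluorescence (525/598 nm) over 2 h, normalized to enzyme-free and DMSO controls.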

Experiment [19] is described as follows: Validation of Assay for Modulators of Lamin A Splicing (AID 1459; active = well fitted curve in the direction sought with a large enough effect in the signal ratio; the % refers to the signal ratio;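 note: cells exposed to compound for two days before reading; 0% is about no effect; ratio rise marks activators and ratio drop marks inhibitors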). The method in brief: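 Dual-reporter HeLa S3 line (lamin A-EGFP minigene, DsRed2) treated with compounds 48 hrs, 0.5% DMSO final. Endpoint: EGFP/DsRed2 total intensity ratio from laser-scanning microplate cytometry.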
Experiment [20] can be described thus: qHTS Assay for Modulators of Human Peripheral Myelin Protein 22 (PMP22) Expression/Activity (AID 1967; active = well fitted curve in the direction sought with a large enough effect in the signal ratio; the % refers to the signal ratio;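 note: 0% = untreated cells and 100% end not stated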). The method, boiled down:
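Engineered MSC80 cells, Pmp22-promoter green and EF-alpha red luciferase reporters; 24h compound treatment at 37 °C. Concentration-response fits on green, red and ratio signals, each overlap-corrected, with %Activity normalized to untreated wells.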

The mark [21] stands for this setting: measured here: cell count channel max response.
[22] abbreviates: measured here: lipid channel max response.

Chain of ATP-dependent DNA helicase Q1 (Homo sapiens) (P46063 whole entry, looked up): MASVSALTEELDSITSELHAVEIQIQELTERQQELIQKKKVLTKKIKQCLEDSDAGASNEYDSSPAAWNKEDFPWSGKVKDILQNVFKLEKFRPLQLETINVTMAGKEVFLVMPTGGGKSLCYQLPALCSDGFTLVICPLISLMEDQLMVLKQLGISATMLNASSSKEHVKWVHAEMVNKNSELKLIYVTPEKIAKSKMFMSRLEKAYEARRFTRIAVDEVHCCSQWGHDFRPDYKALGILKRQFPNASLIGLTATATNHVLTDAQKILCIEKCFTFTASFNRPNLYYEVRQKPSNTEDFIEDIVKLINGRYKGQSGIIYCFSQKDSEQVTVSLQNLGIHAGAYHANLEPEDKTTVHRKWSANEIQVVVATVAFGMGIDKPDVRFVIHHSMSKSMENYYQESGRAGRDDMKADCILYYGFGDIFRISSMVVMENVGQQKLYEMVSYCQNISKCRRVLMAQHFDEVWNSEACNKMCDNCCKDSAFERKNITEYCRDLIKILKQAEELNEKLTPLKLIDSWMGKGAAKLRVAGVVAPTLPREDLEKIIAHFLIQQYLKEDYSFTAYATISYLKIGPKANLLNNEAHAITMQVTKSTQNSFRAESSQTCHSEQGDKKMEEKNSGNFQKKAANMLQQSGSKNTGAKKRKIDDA
Chain of Alpha-galactosidase A (Homo sapiens) (P06280 whole entry, looked up): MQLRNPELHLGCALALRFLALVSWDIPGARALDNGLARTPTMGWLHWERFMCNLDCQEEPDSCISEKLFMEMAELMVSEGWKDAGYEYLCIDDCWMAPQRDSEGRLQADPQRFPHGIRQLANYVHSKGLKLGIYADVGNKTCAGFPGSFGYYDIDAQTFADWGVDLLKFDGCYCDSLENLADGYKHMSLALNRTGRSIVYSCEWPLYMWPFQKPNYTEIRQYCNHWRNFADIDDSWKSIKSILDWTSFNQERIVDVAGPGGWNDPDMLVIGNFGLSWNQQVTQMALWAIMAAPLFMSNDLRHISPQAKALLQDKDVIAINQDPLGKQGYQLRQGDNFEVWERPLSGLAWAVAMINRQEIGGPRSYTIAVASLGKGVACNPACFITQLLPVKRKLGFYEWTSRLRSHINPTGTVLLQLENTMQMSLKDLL
Chain of DNA repair nuclease/redox regulator APEX1 (Homo sapiens) (P27695 whole entry, looked up): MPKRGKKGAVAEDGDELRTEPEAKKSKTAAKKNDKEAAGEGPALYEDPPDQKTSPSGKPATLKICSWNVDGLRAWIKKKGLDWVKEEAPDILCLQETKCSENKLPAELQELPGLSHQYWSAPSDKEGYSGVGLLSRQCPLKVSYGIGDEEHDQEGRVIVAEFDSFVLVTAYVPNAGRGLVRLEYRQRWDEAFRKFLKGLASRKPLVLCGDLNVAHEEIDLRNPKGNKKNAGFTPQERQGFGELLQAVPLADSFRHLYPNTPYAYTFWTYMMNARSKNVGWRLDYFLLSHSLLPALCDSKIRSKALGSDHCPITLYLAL
Chain of Ferritin light chain (Equus caballus) (P02791 2-175 limits assumed): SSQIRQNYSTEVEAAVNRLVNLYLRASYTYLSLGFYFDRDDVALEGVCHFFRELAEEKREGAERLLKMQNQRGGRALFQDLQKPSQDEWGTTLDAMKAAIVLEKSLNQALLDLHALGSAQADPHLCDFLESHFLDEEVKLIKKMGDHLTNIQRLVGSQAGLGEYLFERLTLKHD
Chain of RecQ-like DNA helicase BLM (Homo sapiens) (P54132 whole entry, looked up): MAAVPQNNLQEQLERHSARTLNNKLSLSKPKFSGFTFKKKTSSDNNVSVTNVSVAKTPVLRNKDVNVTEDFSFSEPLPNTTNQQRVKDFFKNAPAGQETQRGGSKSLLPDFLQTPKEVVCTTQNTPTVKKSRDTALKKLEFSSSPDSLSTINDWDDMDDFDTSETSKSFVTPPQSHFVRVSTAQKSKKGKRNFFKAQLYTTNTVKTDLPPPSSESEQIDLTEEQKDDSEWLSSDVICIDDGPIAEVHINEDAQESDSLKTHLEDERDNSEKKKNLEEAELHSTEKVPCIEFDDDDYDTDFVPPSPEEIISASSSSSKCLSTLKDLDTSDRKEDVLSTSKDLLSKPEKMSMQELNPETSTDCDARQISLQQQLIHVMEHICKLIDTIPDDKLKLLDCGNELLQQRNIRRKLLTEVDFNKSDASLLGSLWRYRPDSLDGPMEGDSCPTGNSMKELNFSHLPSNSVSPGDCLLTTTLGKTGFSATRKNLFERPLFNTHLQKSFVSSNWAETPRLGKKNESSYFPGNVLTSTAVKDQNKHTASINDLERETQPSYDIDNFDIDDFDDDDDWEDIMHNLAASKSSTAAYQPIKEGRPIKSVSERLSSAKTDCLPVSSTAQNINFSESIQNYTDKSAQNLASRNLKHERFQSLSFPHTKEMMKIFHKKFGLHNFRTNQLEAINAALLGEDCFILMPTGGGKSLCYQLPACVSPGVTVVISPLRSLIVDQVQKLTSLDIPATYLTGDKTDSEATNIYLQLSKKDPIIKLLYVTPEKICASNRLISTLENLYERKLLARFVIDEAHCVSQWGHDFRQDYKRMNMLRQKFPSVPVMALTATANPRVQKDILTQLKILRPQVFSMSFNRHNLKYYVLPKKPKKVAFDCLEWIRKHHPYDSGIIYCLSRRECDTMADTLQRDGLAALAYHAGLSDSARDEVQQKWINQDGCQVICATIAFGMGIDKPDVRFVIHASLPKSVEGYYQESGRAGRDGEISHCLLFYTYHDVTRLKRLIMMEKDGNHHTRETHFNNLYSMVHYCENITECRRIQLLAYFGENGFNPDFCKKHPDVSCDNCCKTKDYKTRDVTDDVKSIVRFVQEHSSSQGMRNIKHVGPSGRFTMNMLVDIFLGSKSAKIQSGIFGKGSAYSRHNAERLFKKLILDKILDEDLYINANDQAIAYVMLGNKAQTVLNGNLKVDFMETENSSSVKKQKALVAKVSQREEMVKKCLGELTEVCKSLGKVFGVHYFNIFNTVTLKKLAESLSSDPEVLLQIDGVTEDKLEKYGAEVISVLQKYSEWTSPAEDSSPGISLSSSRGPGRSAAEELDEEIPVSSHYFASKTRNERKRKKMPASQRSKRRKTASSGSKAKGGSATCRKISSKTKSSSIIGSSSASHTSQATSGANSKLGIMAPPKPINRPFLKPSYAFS

For the compound `C[C@@H](O)[C@H]1C(=O)N2C(C(=O)O)=C(S[C@@H]3CN[C@H](C(=O)N(C)C)C3)[C@H](C)[C@H]12`, the activity change, negative = inhibition in experiment [1] (at 25.7 µM (top of the series)) was -1.28% (inactive). The max response was -4.15% in experiment [1] (setting [21]) and -5.75% in [1] (setting [22]).

As for `COc1cc(O)c2c(c1)C(=O)c1cc(C)cc(O)c1C2=O`, in experiment [1] (at 57.5 µM (top of the series)), the activity change, negative = inhibition is 2.34% (inactive). In addition, the max response was determined as 7.65% in experiment [1] (setting [21]) and 11.5% in [1] (setting [22]).

As for `Nc1ncnc2c1ncn2[C@@H]1O[C@@H](CO)[C@H](O)[C@H]1O`, the activity change, negative = inhibition in experiment [1] (at 25.7 µM (top of the series)) is -0.901% (inactive). The max response in [1] (setting [21]) was -3.51%; in experiment [1] (setting [22]), -9.07%.

In the case of `O=c1cc(-c2ccccc2)oc2cc(O)c(O)c(O)c12`, the activity change, negative = inhibition in experiment [1] (at 57.5 µM (top of the series)) is 6.99% (inactive). Further, the max response is -15.3% in experiment [1] (setting [21]) and -4.95% in experiment [1] (setting [22]).

As to `CCCNC(=O)NS(=O)(=O)c1ccc(Cl)cc1`, the call in experiment [2], in experiment [5], in experiment [6], in experiment [7], in experiment [15] and in experiment [16] was inactive. For the same compound, in experiment [17], the outcome was inactive. Moreover, the Potency entry in experiment [3], in experiment [4], in experiment [8], in experiment [9], in [10] and in experiment [11] was “inactive” each time. The Potency entry in experiment [12], in experiment [13], in [14] and in experiment [18] was “inactive” each time. The activity change, negative = inhibition in experiment [1] (at 25.7 µM (top of the series)) is -1.71% (inactive). Besides, the max response in experiment [1] (setting [21]) was 8.45%; in experiment [1] (setting [22]), 7.5%.

`C[C@]12CCC3c4ccc(O)cc4CCC3C1CCC2=O` (some centres not stated): the activity change, negative = inhibition in [1] (at 57.5 µM (top of the series)) was 3.27% (inactive). Also, the max response in experiment [1] (setting [21]) was -11.3%; in experiment [1] (setting [22]) it was -4.67%.

`O=c1c(O)c(-c2ccc(O)cc2)oc2cc(O)cc(O)c12`: the Potency result in experiment [3] and in experiment [4] was “inactive” each time. Also, the activity change, negative = inhibition in experiment [1] (at 25.7 µM (top of the series)) is -1.01% (inactive); in [1] (at 57.5 µM (top of the series)), 9.57% (inactive). Besides, the max response was -23.1% and 1.49% in experiment [1] (setting [21]); -23.3% and 13.5% in [1] (setting [22]).

In the case of `O=C1NCC2(CCN(CCc3ccccc3)CC2)O1`, the compound was classed as inactive in [2], in experiment [5], in experiment [19], in experiment [6], in experiment [20] and in experiment [16]. Moreover, the compound was called inactive in experiment [17]. The activity change, negative = inhibition in experiment [1] (at 25.7 µM (top of the series)) is -2.42% (inactive); in experiment [1] (at 57.5 µM (top of the series)) it was 11.9% (inactive) and -0.152% (inactive). Moreover, the max response in experiment [1] (setting [21]) is -3.3% and 25.9% and -24.6%; in [1] (setting [22]), -4.45% and 48.5% and -24.1%. The Potency entry in experiment [8], in experiment [10], in experiment [11], in experiment [12] and in experiment [14] was “inactive” throughout.
